# Laboratory results: PubChem BioAssay
# “And” between values parts separate entries of the source, which are not always exact repeats. Identical values can stand only once. Values without a mark were called inactive.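 Rule for the calls: active = Her2 level under about 52% in both replicate screens, with viability over 70% of control (limit read from the data); inconclusive = Her2 under the limit in one screen only, or viability under 70%; inactive = Her2 level above the set limit.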
# Target: Receptor tyrosine-protein kinase erbB-2 (Homo sapiens) (UniProt P04626)
# Assay: reducers of endogenous Her2 protein level, primary screen, SKBR3 breast tumor cells, AlphaScreen, ATP viability (AID 461);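 note: lower value means less Her2 protein in the cells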
# Conditions: 18-24 h, at 10 µM, active compounds read low
# Receptor tyrosine-protein kinase erbB-2 (Homo sapiens), sequence (P04626 whole entry, looked up): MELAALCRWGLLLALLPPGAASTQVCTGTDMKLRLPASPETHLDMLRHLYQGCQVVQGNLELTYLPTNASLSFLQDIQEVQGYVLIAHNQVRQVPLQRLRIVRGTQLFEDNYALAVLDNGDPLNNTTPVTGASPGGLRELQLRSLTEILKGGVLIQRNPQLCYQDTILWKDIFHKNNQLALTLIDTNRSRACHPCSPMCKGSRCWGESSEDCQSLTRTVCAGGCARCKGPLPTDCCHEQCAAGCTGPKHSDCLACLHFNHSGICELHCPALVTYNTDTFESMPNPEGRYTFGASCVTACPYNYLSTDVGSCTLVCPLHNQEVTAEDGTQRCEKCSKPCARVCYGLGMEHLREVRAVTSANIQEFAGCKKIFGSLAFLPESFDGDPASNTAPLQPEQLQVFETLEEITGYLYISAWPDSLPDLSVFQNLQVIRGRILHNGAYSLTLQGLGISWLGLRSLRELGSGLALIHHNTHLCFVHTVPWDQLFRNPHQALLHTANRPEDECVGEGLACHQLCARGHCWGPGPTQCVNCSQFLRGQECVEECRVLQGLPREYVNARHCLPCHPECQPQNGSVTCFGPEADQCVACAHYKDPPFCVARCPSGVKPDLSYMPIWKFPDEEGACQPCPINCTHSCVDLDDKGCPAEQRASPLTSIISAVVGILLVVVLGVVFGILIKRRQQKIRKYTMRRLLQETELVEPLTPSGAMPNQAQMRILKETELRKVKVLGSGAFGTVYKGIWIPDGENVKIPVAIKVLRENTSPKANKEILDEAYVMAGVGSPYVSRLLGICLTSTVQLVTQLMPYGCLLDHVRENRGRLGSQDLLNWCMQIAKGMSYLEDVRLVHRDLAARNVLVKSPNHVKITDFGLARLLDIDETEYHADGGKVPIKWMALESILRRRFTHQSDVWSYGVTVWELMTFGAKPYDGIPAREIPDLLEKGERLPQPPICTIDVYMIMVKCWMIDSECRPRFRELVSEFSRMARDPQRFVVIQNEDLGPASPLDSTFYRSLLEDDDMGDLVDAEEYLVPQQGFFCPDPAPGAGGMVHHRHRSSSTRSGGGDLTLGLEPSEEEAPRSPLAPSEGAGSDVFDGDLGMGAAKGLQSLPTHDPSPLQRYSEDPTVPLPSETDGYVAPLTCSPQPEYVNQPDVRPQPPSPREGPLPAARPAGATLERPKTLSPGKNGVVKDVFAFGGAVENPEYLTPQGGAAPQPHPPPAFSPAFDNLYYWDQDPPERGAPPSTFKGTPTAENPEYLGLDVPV
row,Compound,Her2 level
1,CC(C)N(CCC(C(N)=O)(c1ccccc1)c1ccccn1)C(C)C (centres undefined),114%
2,C[N+]1(C)CCc2cc3c(cc2[C@H]1[C@@H]1OC(=O)c2c1ccc1c2OCO1)OCO3,102%
3,c1ccc2c(c1)OCC(C1=NCCN1)O2 (centres undefined),108%
4,COc1ccc(OC)c(C(O)C(C)N)c1 (centres undefined),118%
5,C[N+]1(C)[C@@H]2CC[C@H]1CC(OC(=O)C(CO)c1ccccc1)C2 (some centres undefined),100% and 106%
6,COc1ccc2[nH]cc(CCN(C)C)c2c1,126%
7,CCC(COC(=O)c1cc(OC)c(OC)c(OC)c1)(c1ccccc1)N(C)C (centres undefined),107%
8,COc1ccc(C(=O)N2CCCC2=O)cc1,94.5%
9,CC[C@@H]1C(=O)OC[C@@H]1Cc1cncn1C,107%
